A selection: hits, their analogues and other compounds. The true share with any hit is near 1.9%.
PINK1 modulator: modulators of PINK1 expression | PINK1 immunofluorescence, high-content cytometry, 24 h | Potency, µM (top dose mostly 76.6 µM), for the others: top-dose activation (PINK1 increase), hits mostly activators | actives 0.2% (n = 410,000); active = well fitted activation curve with a large enough effect; inconclusive = small, poorly fitted or top-dose-only effect; cell line not stated here; note: potency is the fitted concentration of half-maximal effect; % of control where 0% means no effect; nearly all actives have a fitted effect of over 65% in size
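A stable cell line was treated with compounds at 5 concentrations for 24 hours, with CCCP as control. PINK1 levels and mitochondrial localization were measured by immunofluorescence with mitochondrial, cell and nuclear markers after fixation, read by laser-scanning cytometry.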
ClpP mod: qHTS Assay for Activators of ClpP | purified B. subtilis ClpP, FRET peptide cleavage, 20 min | Potency, µM (titrated, usually from 57.5 µM), for the others: at the highest dose activity change, negative = active | actives 1.9% (n = 340,000); active = well fitted falling curve with a large enough effect; inconclusive = small, poorly fitted or top-dose-only effect; inactive = no such curve, though single readings can be large or run the other way; note: potency is the fitted concentration of half-maximal effect; the source files actives as falling curves though it sought activators and does not explain the sign; nearly all actives have a fitted effect of over 65% in size
Target sequence (P80244 whole entry, looked up): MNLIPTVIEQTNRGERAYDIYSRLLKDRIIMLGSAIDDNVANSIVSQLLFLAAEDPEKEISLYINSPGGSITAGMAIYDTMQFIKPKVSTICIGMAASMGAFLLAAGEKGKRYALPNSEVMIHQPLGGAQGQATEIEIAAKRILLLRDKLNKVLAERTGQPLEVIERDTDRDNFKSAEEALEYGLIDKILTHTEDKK
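Purified B. subtilis ClpP, 10 microg/mL final in Tris/HCl pH8 with KCl, BSA, glycerol and Tween-20, cleaved an Abz/nitrotyrosine-quenched decapeptide. Fluorescence (ex 320, em 430) was read at 0 and 20 min at room temperature. Delta was normalized to 5.8 microM ADEP and DMSO/no-enzyme controls.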
Menin-MLL FL inh: displaces fluorescein MLL peptide from human menin. Fluorescence polarization, fluorescein-MLL peptide displacement from menin. FP activity change, % at 61.4 µM. 290,000 tested, under 10 active; active = well fitted curve in the direction sought with a large enough effect in the polarisation, not every such curve was filed as active; inconclusive = small, poorly fitted or top-dose-only effect, or effect the other way, or a change in a side signal; inactive = no such curve, though single readings can be large or run the other way; the % refers to the polarisation; note: % of control where 0% means no effect
Menin MLL FP TR: inhibitors of human menin-MLL interaction, mutant MLL peptide | Potency, µM (series often up to 61.6 µM), inactives show at the highest dose FP activity change, negative = inhibition, actives largely listed as inhibitors | O00255 | actives 0.23% (n = 270,000) | AID 1768 | Menin + Texas Red MLL mutant peptide, fluorescence polarization; active = well fitted inhibition curve with a large enough effect in the polarisation, with a control signal flat, not every such curve was filed as active; inconclusive = small, poorly fitted or top-dose-only effect, or effect the other way, or a change in a side signal; inactive = no such curve, though single readings can be large or run the other way; the % refers to the polarisation; note: potency is the fitted concentration of half-maximal effect; % of control where 0% means no effect
CXXC DNA block: inhibitors of human MLL CXXC domain-DNA interaction | Q03164 | MLL-CXXC / FITC-HOXA9 DNA fluorescence polarization | Potency, µM (top dose mostly 115 µM), for the others: top-dose activity change, negative = inhibition, usual class: inhibitors | actives 0.037% (n = 290,000); active = well fitted inhibition curve with a large enough effect in the polarisation, with a control signal flat, not every such curve was filed as active; inconclusive = small, poorly fitted or top-dose-only effect, or effect the other way, or a change in a side signal; inactive = no such curve, though single readings can be large or run the other way; the % refers to the polarisation; note: potency is the fitted concentration of half-maximal effect
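Purified MLL-CXXC (added from a 7 uM solution) was preincubated 5 min at ambient with pinned compounds in 50 mM Tris-HCl pH 7.5, 50 mM NaCl, 1 mM DTT, 0.05% BSA. Fluorescein-labeled HOX-A9 DNA (50 nM solution) followed, 30 min, then polarization read.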
Epigenetic reg: derepresses silenced GFP reporter in murine cells; murine LDR cells, GFP reporter derepression, 30 h; Potency, µM (series often up to 53.9 µM), inactives show at the highest dose GFP activation, hits mostly activators; actives 0.2% (n = 280,000); active = well fitted activation curve with a large enough effect; inconclusive = small, poorly fitted or top-dose-only effect; note: potency is the fitted concentration of half-maximal effect; % of control where 0% means no effect; nearly all actives have a fitted effect of over 60% in size
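Readout is the number of GFP-expressing murine LDR cells, counted by cytometry following washing. Cells were treated with compound for 30 h at 37 C; the stably integrated CMV-GFP locus is normally silent.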
Starred values were filed as active, the others as inactive; ? = inconclusive; / = not tested or not shown; [ ] = dose if it differs, or a comment.

SMILES	PINK1 modulator	ClpP mod	Menin-MLL FL inh	Menin MLL FP TR	CXXC DNA block	Epigenetic reg
Cc1ccc2nc(Cl)c3cc(C(=O)N(CCN(C)C)Cc4ccco4)sc3c2c1	-7%	25µM*	1	?	-5%	2%
CCC1CN(CCNC(=O)c2cccc(N3CCCC3=O)c2)Cc2cc(OC)ccc2O1 (configuration not stated)	-1%	/	/	/	/	/
COc1cc2c(cc1OC)C(=O)CCC2	-1%	28µM*	/	/	/	/
Cc1ncc2c(c1CNC(=O)CN1CCCCC1)CCN(C(=O)c1ccc(F)cc1Cl)C2	0%	/	/	/	/	/
COc1ccc(C(=O)N(C)Cc2ccccn2)cc1OC1CCN(C(C)C)CC1	5%	28µM*	/	/	3%	/
C=CCC(C)(Nc1ccccc1)C(=O)OCC (configuration not stated)	/	/	-9	5%	/	0%
CN(C)c1ccc(/C=C/c2ccc3cc(F)ccc3n2)cc1	1%	-4%	/	/	/	/
CCOc1ccc(NS(=O)(=O)c2ccc(C(=O)N3CC(C)OC(C)C3)cc2)cc1 (configuration not stated)	1%	1%	/	/	/	/
O=C(Nc1ccc(Br)cn1)c1cccc(-c2cc3ccccc3oc2=O)c1	0%	14µM*	0	-29%	-4%	19%
Cc1cc(C)cc(Nc2nc3ccccc3c(=O)[nH]2)c1	-4%	/	2	?	-5%	2%
COC(=O)c1ccccc1N/C=C/C(=O)c1ccc(Br)cc1	14%	25µM*	10	17%	17%	-1%
COc1ccc(C(=O)CC(=O)c2ccc(C(C)(C)C)cc2)cc1	20%	-20%	3	-2%	0%	3%
C/C=C(/C)C(=O)O[C@@H]1c2c(ccc3ccc(=O)oc23)OC(C)(C)[C@@H]1OC(C)=O	1%	4%	/	/	/	/
O=C(Nc1ccc(Cl)cc1)OCCN1CCN(Cc2ccccc2)CCC1=O	/	/	-2	-1%	/	-5%
COC(=O)C#CC(=O)OC	/	/	0	8%	/	/
O=C(NC1CCCCCC1)c1nc2ncccn2n1	-1%	28µM*	-1	7%	2%	0%
Cc1cc2n(n1)C(c1ccccc1)Nc1ccccc1-2 (configuration not stated)	0%	25µM*	4	17%	-1%	0%
O=C(/C=C/c1ccco1)NCC(=O)N/N=C/c1ccc(Cl)cc1	6%	-3%	-1	14%	14%	3%
O=[N+]([O-])c1cc(C(F)(F)F)ccc1NCCNC(=S)Nc1ccc(Cl)cc1	13µM*	0%	-1	?	10%	-2%
CCN(CC)C(=S)SSC(=S)N(CC)CC	1%	1%	-1	-18%	?	0.25µM*
CN1CC=C2C(C#N)=C(N)C(C#N)(C#N)C(c3cccc(Cl)c3Cl)C2C1 (configuration not stated)	14µM*	?	?	-1%	?	-1%
COc1ccc(-c2nn(-c3ccccc3)cc2/C=N/NC(=O)c2cccc(S(=O)(=O)Nc3ccccc3OC)c2)cc1	3%	18µM*	4	?	9%	0%
CCc1nc2cc(C(=O)N[C@H]3CCCCNC3=O)cc(NC(=O)c3ccccc3OC)c2n1C	0%	/	/	/	/	/
CCOCCCNC(=S)NCCCNc1nc2cc3c(cc2cc1C#N)OCO3	1%[38.3 µM]	10µM*	0	2%	-1%	-5%
CC(Oc1ccc(Cl)cc1Cl)C(=O)Nc1ccc2oc(-c3ccncc3)nc2c1 (configuration not stated)	6%	8.9µM*	3	4%	6%	0%
SMILES	PINK1 modulator	ClpP mod	Menin-MLL FL inh	Menin MLL FP TR	CXXC DNA block	Epigenetic reg
Cc1cc(OCC(=O)N(Cc2ccc(N(C)C)cc2)Cc2ccco2)cc(C)c1Cl	4%	-11%	/	/	/	9%
c1ccc(CNc2cnccn2)cc1	13%[38.3 µM]	3.2µM*	6	?	5%	-2%
Nc1cccc[n+]1C(c1ccnc2ccccc12)[n+]1ccccc1N	0%	-22%	/	/	/	/
CNc1ccc(/C=C2\C=Cc3ccccc32)cc1OC	1%	-3%	/	/	/	/
CCc1nnc(NC(=O)c2ccncc2)s1	3%	0%	-3	-2%	-1%	-1%
CC(C)C(=O)Nc1ccc(NC(=S)NC(=O)c2ccccc2F)cc1	-1%	32µM*	-3	?	11%	/
C=CCNC(=O)CSc1ncc2c(n1)-c1c(csc1SC)CC2	-2%	32µM*	0	/	-5%	1%
COC(=O)c1[nH]c2ccc(Cl)cc2c1NC(=O)Oc1ccccc1	0%	10µM*	3	?	0%	0%
O=c1cc[nH]c2c(C(F)(F)F)cccc12	-1%	28µM*	0	-12%	8%	-2%
COc1ccccc1-c1nnc(SC2CCc3ccccc3NC2=O)s1 (configuration not stated)	-1%[38.3 µM]	22µM*	1	1%	-1%	-1%
CCCNC(=O)c1ccccc1NS(=O)(=O)c1ccc(OC)c(OC)c1	1%	32µM*	5	-5%	3%	0%
CCCCCCCC(=O)N/N=C(\C)c1ccc(O)cc1O	10%	16%	4	8%	7%	-5%
O=C(NCc1cccc(OC(F)(F)F)c1)c1cccc2c1C(=O)c1ccc(-c3ccc(F)cc3OCc3ccccc3)cc1S2(=O)=O	1%	1%	/	/	/	/
O=C1c2ccccc2NC(c2cccc(Cl)c2)N1N=C1CCCCCC1 (configuration not stated)	-1%	20µM*	4	-27%	1%	-5%
Cc1ccc(CNc2nc(CN3CCNC(=O)C3)nc3ccccc23)o1	0%	/	/	/	/	/
N#Cc1c(-c2ccccc2)cc(-c2ccccc2)[nH]c1=O	-1%	4%	5	0%	-1%	/
Fc1ccc(NC(=S)Nc2ccc(Br)cc2)cc1	?	28µM*	4	?	3%	0%
Cc1ccc(-c2nc3cc(NC(=O)C(C)C)ccc3o2)cc1	7%	14µM*	2	-15%	3%	5%
O=C(NCC1Cc2cccc(-c3cnccn3)c2O1)c1ccc(F)c(Cl)c1 (configuration not stated)	1%	/	/	/	/	/
O=C(Cn1nc(-c2ccccc2Cl)ccc1=O)Nc1ccc(Br)cc1	3%	/	2	-2%	-15%	2%
Cc1c(C(=O)N2CC[C@@H]3CCCC[C@H]3C2)sc2ncnc(NCCc3ccccn3)c12	2%	/	/	/	/	/
N#Cc1ccc(Oc2ccc(-c3nc4ccccc4nc3-c3ccccc3)cc2)cc1C#N	7%	?	11	-4%	4%	0%
O=C(NCc1ccccc1)c1nn(-c2ccccc2)nc1CO	-1%	32µM*	/	/	/	-1%
CCC1CN(Cc2cn[nH]c2-c2ccc(OC)cc2)Cc2cc(OC)ccc2O1 (configuration not stated)	6%	/	/	/	/	/
CCCCCCCCC(=O)N/N=C(\C)c1ccc(O)cc1O	6%	32µM*	0	23%	-2%	2%
